This is an account of results in PubChem BioAssay.

Experiment [1] is described as follows: inhibitors of TNFa-induced NFkB p65 translocation, primary screen, imaging, HUVEC, MLSMR starter and 10KST1 sets (AID 438;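 active = inhibition above 20% together with a positive visual image hit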;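 note: compound added about 3h40 before a 20 min TNFalpha stimulation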;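 for inhibition: signal is the nuclear over cytoplasmic p65 intensity ratio per well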). The following applies: HUVEC TNFa-induced p65 nuclear translocation; cell count: measured here: nuclei count (cytotoxicity indicator), at 2.08 µM; inhibition: at 2 µM, stronger effect = higher value, 0% TNFa-plus-vehicle, 100% no-TNFa wells.
Experiment [2] in a line: reduction of polyQ htt aggregates in cells – imaging, exon1htt(103Q)mCFP cells, high-content imaging, primary screen (AID 483;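 active = visual image review flags a hit and inhibition of aggregation exceeds 20%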;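 note: compound exposure lasted 3 days before fixation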;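 for nuclei count: percent of the per-plate median nuclei count of sample wells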). The following applies: exon1htt(103Q)mCFP cell line, aggregate imaging, at 2 µM; inhibition of aggregation: stronger effect = higher value; nuclei count: measured here: cell count, toxicity.
A short description of experiment [3]: endothelial E-selectin expression blockers – imaging, HUVEC, immunofluorescence, MLSMR starter and 10KST1 sets, primary screen (AID 487;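 active = visually confirmed hit in the image check and inhibition above 20%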;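 for inhibition: signal is fraction of cell area covered by stained E-selectin grains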;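 for nuclei count: 100% = median nuclei count of all wells on the same plate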). The following applies: HUVEC TNFalpha-induced E-selectin immunofluorescence imaging, at 2 µM; inhibition: stronger effect = higher value; nuclei count: measured here: cell number, toxicity.
The target in experiment [4] is Voltage-gated potassium channel subunit beta-2 (Rattus norvegicus) (UniProt P62483). Description: inhibitors of rat Kvbeta2 reductase activity – biochemical, NADPH fluorescence, primary screen (AID 622;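 active = fluorescence slope higher than the sample average by over 3 SD, cut at about -0.22 in these data, passing the limit was not always enough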;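 note: slope of raw intensity against log time taken from 70 to 1610 s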). Particulars: recombinant KvBeta, 4-cyanobenzaldehyde reduction, at 10 µM, stronger effect = higher value.
Experiment [5] shares this target. The experiment can be described thus: enhancers of rat Kvbeta2 NADPH turnover – biochemical, NADPH fluorescence, primary screen (AID 623;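 active = NADPH fluorescence slope more negative than the mean of all samples by about 3 SD, 99.7% confidence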;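 note: fluorescence intensity change per second fitted from 20 to 320 s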). Particulars: Recombinant KvBeta, NADPH fluorescence decrease slope, 10 min; at 10 µM; stronger effect = lower value.
In experiment [6] the target is Alpha-2C adrenergic receptor (Homo sapiens) (UniProt P18825). The experiment can be described thus: compounds altering alpha2C-coupled GIRK flux – cell-based, HEK293 alpha2C/GIRK1/2, thallium flux, primary screen (AID 624).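 Note: slope of fluorescence ratio to pre-addition baseline per second over 15 to 24 s.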 The following applies: thallium flux BTC fluorescence, at 10 µM, actives lie on both sides.
The nature of experiment [7]: blockers of RIG-like receptor reporter activation – cell-based, Sendai virus stimulus, luciferase, 10K MLSCN set, TLR/RLR signaling modifier project, primary screen (AID 602276;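 active = inhibition at or above 50% at 10 µM; inactive = inhibition below 50%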;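 note: firefly luciferase from ISG56 promoter only with Renilla not read in this screen; 0% = Sendai virus plus DMSO and 100% = medium plus DMSO without virus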). Particulars: HEK293 RL24 IRF3 luciferase reporter, at 10 µM, stronger effect = higher value. On the technique in general: A reporter such as luciferase makes a cellular process visible.
Experiment [8] is described as follows: TLR3 IRF3 reporter activation blockers – cell-based, poly I:C stimulus, luciferase, 10K MLSCN set, primary screen (AID 602277;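 active = inhibition of the reporter signal at or above 50%; inactive = inhibition below 50%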). The following applies: HEK293-TLR3 RL24 IRF3 luciferase reporter, at 10 µM, stronger effect = higher value.

Calls of active or inactive are those of the source.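 Rule for the calls, unless noted: active = fluorescence slope after compound addition differing from the mean of all screened samples at 99.7% confidence, in either direction; inactive = the rest.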

Sequence of Alpha-2C adrenergic receptor (Homo sapiens) (P18825 whole entry, looked up): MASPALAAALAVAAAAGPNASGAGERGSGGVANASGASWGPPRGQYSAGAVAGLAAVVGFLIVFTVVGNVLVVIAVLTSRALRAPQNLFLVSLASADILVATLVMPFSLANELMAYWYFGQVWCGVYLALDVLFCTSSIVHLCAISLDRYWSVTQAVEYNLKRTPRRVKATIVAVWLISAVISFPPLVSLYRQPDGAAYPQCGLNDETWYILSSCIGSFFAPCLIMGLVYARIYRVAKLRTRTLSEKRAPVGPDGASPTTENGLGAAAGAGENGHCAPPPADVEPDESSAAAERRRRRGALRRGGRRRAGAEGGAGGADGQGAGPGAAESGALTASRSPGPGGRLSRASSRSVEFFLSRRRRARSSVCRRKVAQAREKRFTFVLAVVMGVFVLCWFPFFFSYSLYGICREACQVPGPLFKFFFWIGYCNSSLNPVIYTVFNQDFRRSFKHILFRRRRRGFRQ
Sequence of Voltage-gated potassium channel subunit beta-2 (Rattus norvegicus) (P62483 whole entry, looked up): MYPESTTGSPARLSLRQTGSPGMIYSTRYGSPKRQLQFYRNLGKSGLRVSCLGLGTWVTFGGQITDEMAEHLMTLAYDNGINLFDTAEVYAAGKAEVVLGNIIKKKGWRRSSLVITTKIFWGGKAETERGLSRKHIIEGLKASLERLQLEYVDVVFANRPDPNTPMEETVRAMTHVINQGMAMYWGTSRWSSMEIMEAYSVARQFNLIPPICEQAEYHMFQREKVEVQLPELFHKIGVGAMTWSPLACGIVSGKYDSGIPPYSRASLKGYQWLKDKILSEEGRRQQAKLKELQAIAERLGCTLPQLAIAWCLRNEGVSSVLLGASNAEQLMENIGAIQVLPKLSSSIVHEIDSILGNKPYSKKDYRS

In the case of `OC(CCN1CCOCC1)(c1ccc(Cl)cc1)C1CCCCC1` (centres undefined), the cell count in experiment [1] turned out to be 663. For the same compound, the inhibition in experiment [1] is -1% (inactive); in experiment [3], 37.9% (inactive); in experiment [7], -9.83% (inactive); in experiment [8], -48.9% (inactive). The inhibition of aggregation in experiment [2] was -1.2% (inactive). For the same compound, the values for the nuclei count in experiment [2] and in experiment [3] were 48.5% and 120%, respectively. Further, the fluorescence slope in experiment [4] is -0.588 (inactive). Further, the NADPH fluorescence slope in experiment [5] was -2.6e-05 (inactive). In addition, the slope in experiment [6] was 0.00224 (inactive).

For the compound `O=C(c1cc2n(n1)C(C(F)(F)F)CC(c1ccc(Cl)cc1)N2)N1CCCC1` (centres undefined), in experiment [1], the cell count stood at 259. The inhibition was -5.8% (inactive) in experiment [1], -9.7% (inactive) in experiment [3], 14.3% (inactive) in experiment [7] and 16.5% (inactive) in experiment [8]. Also, the inhibition of aggregation in experiment [2] was -22.3% (inactive). Further, the nuclei count in experiment [2] turned out to be 112%; in experiment [3] it was 102%. The fluorescence slope in experiment [4] is -0.322 (inactive). For the same compound, in experiment [5], the NADPH fluorescence slope was 4.7e-06 (inactive). Moreover, the slope in experiment [6] is 0.00413 (inactive).

Consider `COC(=O)CCC(=O)Nc1ccc(S(=O)(=O)N2CCCCCC2)cc1`, for which the cell count in experiment [1] turned out to be 743. The inhibition in experiment [1] is 16.7% (inactive); in experiment [3], 34.8% (inactive); in experiment [7], 8.32% (inactive); in experiment [8], 24.1% (inactive). Also, in experiment [2], the inhibition of aggregation is -20.5% (inactive). Moreover, the nuclei count stood at 97.4% in experiment [2] and 116% in experiment [3]. In experiment [4], the fluorescence slope was -0.496 (inactive). Also, in experiment [5], the NADPH fluorescence slope was -5.3e-05 (inactive). The slope in experiment [6] was 0.00616 (inactive).

In the case of `COc1ccc(N2CCN(c3ccc(N)cc3C#N)CC2)cc1`, the cell count in experiment [1] worked out at 744. In addition, the inhibition is -6.6% (inactive) in experiment [1], -65.8% (inactive) in experiment [3], 3.39% (inactive) in experiment [7] and 21.5% (inactive) in experiment [8]. Also, the inhibition of aggregation in experiment [2] was 28.1% (inactive). Also, the nuclei count in experiment [2] came to 102%; in experiment [3], 104%. Also, the fluorescence slope in experiment [4] is -0.593 (inactive). Moreover, the NADPH fluorescence slope in experiment [5] is -2.3e-05 (inactive). Moreover, the slope in experiment [6] was 0.00782 (inactive).

On to `CC1(C)CC(=O)c2cnc(NC(=O)CCc3ccccc3)nc2C1`, for which the cell count in experiment [1] stood at 608. Also, the inhibition is -15.9% (inactive) in experiment [1], -24.7% (inactive) in experiment [3], 14.3% (inactive) in experiment [7] and 33% (inactive) in experiment [8]. Also, the inhibition of aggregation in experiment [2] is -15.3% (inactive). Besides, the nuclei count turned out to be 112% in experiment [2] and 119% in experiment [3]. The fluorescence slope in experiment [4] is -0.365 (inactive). Also, in experiment [5], the NADPH fluorescence slope is 9.1e-06 (inactive). The slope in experiment [6] was 0.00293 (inactive).

Consider `CC1CN(c2nc3ccccc3nc2C(C#N)C(=O)NCc2ccc3c(c2)OCO3)CC(C)O1` (centres undefined), for which the cell count in experiment [1] is 340. The inhibition was 4.7% (inactive) in experiment [1], -24.9% (inactive) in experiment [3], 18.7% (inactive) in experiment [7] and 14.5% (inactive) in experiment [8]. Further, the inhibition of aggregation in experiment [2] is 11.1% (inactive). The nuclei count in experiment [2] was found to be 83.9%; in experiment [3], 81.7%. The fluorescence slope in experiment [4] was -0.347 (inactive). Also, the NADPH fluorescence slope in experiment [5] was -5.3e-05 (inactive). Also, the slope in experiment [6] was 0.00757 (inactive).

For `S=C(c1ccc(-c2cc(Cl)ccc2Cl)o1)N1CCOCC1`, the cell count in experiment [1] is 365. Further, the inhibition was -10.4% (inactive) in experiment [1], -53.8% (inactive) in experiment [3], 21.6% (inactive) in experiment [7] and 8.92% (inactive) in experiment [8]. The inhibition of aggregation in experiment [2] was -14% (inactive). The figures for the nuclei count in experiment [2] and in experiment [3] were 111% and 113%, respectively. Besides, in experiment [4], the fluorescence slope is -0.523 (inactive). Also, the NADPH fluorescence slope in experiment [5] was -6e-06 (inactive). In experiment [6], the slope is 0.00341 (inactive).

`CCCCC(CC)CNC(=O)C1CCCN(S(=O)(=O)c2cnc[nH]2)C1` (centres undefined): the cell count in experiment [1] is 565. Further, the inhibition in experiment [1] is 8.7% (inactive); in experiment [3], 0.3% (inactive); in experiment [7] it was 10.8% (inactive); in experiment [8], 15.8% (inactive). Further, the inhibition of aggregation in experiment [2] is 2.1% (inactive). Moreover, the results for the nuclei count in experiment [2] and in experiment [3] were 75.2% and 104%, respectively. Besides, the fluorescence slope in experiment [4] was -0.491 (inactive). Also, the NADPH fluorescence slope in experiment [5] was -1.6e-05 (inactive). For the same compound, the slope in experiment [6] is 0.00613 (inactive).

In the case of `CC(=O)N(C)C1(c2nnnn2CCOC(=O)Nc2ccc(Cl)cc2)CCCCC1`, in experiment [1], the cell count came to 498. Also, the inhibition in experiment [1] was 4.3% (inactive); in experiment [3], -33.3% (inactive); in experiment [7] it was 1.79% (inactive); in experiment [8], 20.6% (inactive). Further, the inhibition of aggregation in experiment [2] was 5.4% (inactive). Further, the nuclei count in experiment [2] was 107%; in experiment [3], 105%. Moreover, in experiment [4], the fluorescence slope is -0.398 (inactive). Moreover, the NADPH fluorescence slope in experiment [5] was -3.1e-05 (inactive). For the same compound, in experiment [6], the slope is 0.00444 (inactive).

With `CCCCOC(=O)Cn1c(=O)oc2ccc(C)cc21`, the cell count in experiment [1] turned out to be 741. In addition, the inhibition in experiment [1] is -5.8% (inactive); in experiment [3], -96.5% (inactive); in experiment [7], -5.21% (inactive); in experiment [8], 7.21% (inactive). The inhibition of aggregation in experiment [2] is 3.3% (inactive). Further, the nuclei count stood at 38% in experiment [2] and 109% in experiment [3]. For the same compound, in experiment [4], the fluorescence slope was -0.589 (inactive). For the same compound, in experiment [5], the NADPH fluorescence slope is -4.7e-05 (inactive). Moreover, the slope in experiment [6] is 0.00659 (inactive).

With `CC(=O)NC(CCS(C)(=O)=O)C(=O)Nc1cccc(C)c1C` (centres undefined), the cell count in experiment [1] was 576. For the same compound, the inhibition is 4.3% (inactive) in experiment [1], -6.3% (inactive) in experiment [3], 17.7% (inactive) in experiment [7] and 38.7% (inactive) in experiment [8]. Besides, the inhibition of aggregation in experiment [2] is 0.4% (inactive). Further, the nuclei count worked out at 110% in experiment [2] and 117% in experiment [3]. In experiment [4], the fluorescence slope is -0.542 (inactive). In addition, in experiment [5], the NADPH fluorescence slope was -7e-05 (inactive). The slope in experiment [6] was 0.00627 (inactive).

`Cn1c(-c2ccc(C(C)(C)C)cc2)n[nH]c1=S`: the cell count in experiment [1] stood at 647. Also, the inhibition in experiment [1] is -5.8% (inactive); in experiment [3] it was 47.5% (inactive); in experiment [7], -11.8% (inactive); in experiment [8] it was -25.2% (inactive). In experiment [2], the inhibition of aggregation is -4.8% (inactive). In addition, the nuclei count worked out at 77.2% in experiment [2] and 79.7% in experiment [3]. The fluorescence slope in experiment [4] was -0.46 (inactive). The NADPH fluorescence slope in experiment [5] is -0.000112 (inactive). The slope in experiment [6] is 0.00619 (inactive).

`O=C(CCn1c(=O)oc2ccccc21)N1CCN(c2ccccc2Cl)CC1`: the cell count in experiment [1] came to 570. In addition, the inhibition in experiment [1] is 3.9% (inactive); in experiment [3], 26.9% (inactive); in experiment [7] it was 49.8% (inactive); in experiment [8], 19.6% (inactive). Also, the inhibition of aggregation in experiment [2] was -52.3% (inactive). Further, the nuclei count in experiment [2] is 22.3%; in experiment [3] it was 81.9%. The fluorescence slope in experiment [4] was -0.379 (inactive). Also, the NADPH fluorescence slope in experiment [5] is -2e-05 (inactive). The slope in experiment [6] was 0.0037 (inactive).

With `CCOC(=O)c1cccc(NC2c3ccccc3C(=O)N2Cc2ccco2)c1` (centres undefined), the cell count in experiment [1] turned out to be 700. Further, the inhibition in experiment [1] is -2.3% (inactive); in experiment [3], -10.9% (inactive); in experiment [7], 6.59% (inactive); in experiment [8] it was 17.6% (inactive). For the same compound, in experiment [2], the inhibition of aggregation is 10.2% (inactive). Also, the nuclei count was determined as 117% in experiment [2] and 119% in experiment [3]. Also, in experiment [4], the fluorescence slope was -0.554 (inactive). The NADPH fluorescence slope in experiment [5] is -4.1e-05 (inactive). In addition, the slope in experiment [6] is 0.00706 (inactive).

By inhibition is commonly meant the drop in the measured response relative to a control, in per cent.
